Results filed as inconclusive are left out. The source made the active and inactive calls. Calls come from the whole dose curve; as a rule, active = well fitted curve in the direction sought with a large enough effect in the repeat runs; inconclusive = weak or mixed curves; inactive = no such curve, though single readings can be large; an effect the other way counts as inactive or inconclusive.
Key:
[1] = qHTS RealTime-Glo MT Cell Viability Assay in HepG2 cells - 8 hour (AID 1224873); settings: RealTime-Glo luminescence; series mostly up to 76.8 µM; note: nearly all actives have a fitted effect of over 55% in size
How it was run: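 HepG2 cells (600/well) mixed with RealTime-Glo MT reagent, settled 5 h at 37 C/5% CO2 before compound addition. Nonlytic NanoLuc luminescence from viable-cell prosubstrate reduction read repeatedly during 40 h treatment at 37 C.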

[2] = qHTS RealTime-Glo MT Cell Viability Assay in HEK293 cells - 40 hour (AID 1224874); settings: RealTime-Glo luminescence; max response: stronger effect = lower value; note: nearly all actives have a fitted effect of over 50% in size
How it was run: (§1)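 Tox21 screen in HEK293 using RealTime-Glo MT chemistry, with cells and reagent co-dispensed. Luminescence proportional to viable cell number was captured at intervals during 40 h compound exposure at 37 C.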

[3] = A CellTox Green Cytotoxicity Assay to monitor cytotoxicity in HEK293 cells - 24 hour (AID 1224875); settings: CellTox Green fluorescence, stronger effect = higher value; series mostly up to 76.8 µM; note: nearly all actives have a fitted effect of over 45% in size
How it was run: (§2)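 Seeding of HEK293 cells together with cytotoxicity dye preceded a 5 h incubation at 37 C/5% CO2. Test compounds in DMSO were then added and fluorescence monitored across 40 h.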

[4] = A CellTox Green Cytotoxicity Assay to monitor cytotoxicity in HepG2 cells - 16 hour (AID 1224876); settings: CellTox Green fluorescence; series mostly up to 76.8 µM; note: nearly all actives have a fitted effect of over 45% in size
How it was run: (§3)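 Nonlytic assay: viable cells exclude the dye, so fluorescence scales with cell death. HepG2 at 600 cells/well, compounds added after 5 h, signal read across 40 h.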

[5] = qHTS RealTime-Glo MT Cell Viability Assay in HepG2 cells - 32 hour (AID 1224877); settings: RealTime-Glo luminescence; series mostly up to 76.8 µM; note: nearly all actives have a fitted effect of over 55% in size
How it was run: (§4)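 Viability was tracked continuously by NanoLuc luminescence from prosubstrate reduced by living HepG2 cells, at successive time points over 40 h of compound exposure. Cells with reagent were preincubated 5 h at 37 °C before compound addition.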

[6] = A CellTox Green Cytotoxicity Assay to monitor cytotoxicity in HepG2 cells - 24 hour (AID 1224878); settings: CellTox Green fluorescence; series mostly up to 76.8 µM; note: nearly all actives have a fitted effect of over 45% in size
How it was run: as §3

[7] = A CellTox Green Cytotoxicity Assay to monitor cytotoxicity in HepG2 cells - 40 hour (AID 1224879); settings: CellTox Green fluorescence; series mostly up to 76.8 µM; note: nearly all actives have a fitted effect of over 40% in size
How it was run: as §3

[8] = qHTS RealTime-Glo MT Cell Viability Assay in HEK293 cells - 0 hour (AID 1224880); settings: RealTime-Glo luminescence; series mostly up to 76.8 µM; note: top concentration of the series differs between compounds; nearly all actives have a fitted effect of over 45% in size
How it was run: as §1

[9] = A CellTox Green Cytotoxicity Assay to monitor cytotoxicity in HEK293 cells - 32 hour (AID 1224881); settings: CellTox Green fluorescence; series mostly up to 76.8 µM; note: nearly all actives have a fitted effect of over 40% in size
How it was run: as §2

[10] = A CellTox Green Cytotoxicity Assay to monitor cytotoxicity in HepG2 cells - 0 hour (AID 1224882); settings: CellTox Green fluorescence; series mostly up to 76.8 µM; note: nearly all actives have a fitted effect of over 35% in size
How it was run: as §3

[11] = A CellTox Green Cytotoxicity Assay to monitor cytotoxicity in HepG2 cells - 32 hour (AID 1224883); settings: CellTox Green fluorescence; series mostly up to 76.8 µM; note: nearly all actives have a fitted effect of over 50% in size
How it was run: as §3

[12] = A CellTox Green Cytotoxicity Assay to monitor cytotoxicity in HEK293 cells - 8 hour (AID 1224884); settings: CellTox Green fluorescence; series mostly up to 76.8 µM; note: nearly all actives have a fitted effect of over 35% in size
How it was run: as §2

[13] = qHTS RealTime-Glo MT Cell Viability Assay in HepG2 cells - 16 hour (AID 1224885); settings: RealTime-Glo luminescence; series mostly up to 76.8 µM; note: nearly all actives have a fitted effect of over 50% in size
How it was run: as §4

[14] = qHTS RealTime-Glo MT Cell Viability Assay in HEK293 cells - 24 hour (AID 1224886); settings: RealTime-Glo luminescence; series mostly up to 76.8 µM; note: top concentration of the series differs between compounds; nearly all actives have a fitted effect of over 50% in size
How it was run: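 Viability tracked continuously by luminescence as live cells reduce a prosubstrate for NanoLuc; HEK293 cells preincubated 5 h, compound-treated at 37 C, and read at 0, 8, 16, 24, 32 and 40 h.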

[15] = qHTS RealTime-Glo MT Cell Viability Assay in HEK293 cells - 8 hour (AID 1224887); settings: RealTime-Glo luminescence; series mostly up to 76.8 µM
How it was run: as §1

[16] = A CellTox Green Cytotoxicity Assay to monitor cytotoxicity in HEK293 cells - 16 hour (AID 1224888); settings: CellTox Green fluorescence, stronger effect = higher value; series mostly up to 76.8 µM; note: nearly all actives have a fitted effect of over 35% in size
How it was run: as §2

[17] = qHTS RealTime-Glo MT Cell Viability Assay in HepG2 cells - 0 hour (AID 1224889); settings: RealTime-Glo luminescence; series mostly up to 76.8 µM; note: nearly all actives have a fitted effect of over 50% in size
How it was run: as §4

[18] = A CellTox Green Cytotoxicity Assay to monitor cytotoxicity in HepG2 cells - 8 hour (AID 1224890); settings: CellTox Green fluorescence; series mostly up to 76.8 µM; note: nearly all actives have a fitted effect of over 45% in size
How it was run: as §3

[19] = qHTS assay to identify small molecule antagonists of the estrogen receptor alpha (ER-alpha) signaling pathway using the BG1 cell line in the presence of 0.1 nM 17-beta-estradiol - cell viability counter screen (AID 1259241); settings: VM7Luc4E2 (BG1) viability, CellTiter-Fluor protease, 22 h, 0.1 nM estradiol agonist added; series mostly up to 92.4 µM; note: nearly all actives have a fitted effect of over 40% in size
How it was run: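 CellTiter-Fluor read (30 min, 37C) on ER-alpha/ERE-luc VM7Luc4E2 cells; 22 hr compound treatment; agonist 0.1 nM E2 final; same-well multiplex.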

[20] = qHTS assay to identify small molecule antagonists of the androgen receptor (AR) signaling pathway using the MDA cell line in the presence of 0.5 nM R1881 - cell viability counter screen (AID 1259242); settings: MDA-kb2 viability, CellTiter-Fluor protease fluorescence, 16 h; series mostly up to 92.4 µM; note: nearly all actives have a fitted effect of over 45% in size
How it was run: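 R1881 at 0.5 nM final stimulated MDA-kb2 cells during 16 hr compound treatment at 37C. Cytotoxicity read: CellTiter-Fluor fluorescence after 30 min.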
% is set by controls: 0 for no effect and ±100 for the full control effect.

CC(=O)N1C[C@H](O)C[C@H]1C(=O)O
inactive: outcome [1] | max response [2] 6.07% | outcome [3] | outcome [4] | Potency [5] | outcome [6] | Potency [7] | Potency [8] | outcome [9] | Potency [10] | Potency [11] | outcome [12] | outcome [13] | Potency [14] | Potency [15] | outcome [16] | Potency [17] | outcome [18] | outcome [19] | outcome [20]

CC1CCC(CO)CC1 (configuration not stated)
inactive: outcome [1] | max response [2] 9.47% | outcome [3] | outcome [4] | Potency [5] | outcome [6] | Potency [7] | Potency [8] | outcome [9] | Potency [10] | Potency [11] | outcome [12] | outcome [13] | Potency [14] | Potency [15] | outcome [16] | Potency [17] | outcome [18] | outcome [19] | outcome [20]

O=C(O)CNC(=O)c1ccc(CO)o1
inactive: outcome [1] | max response [2] 3.96% | outcome [3] | outcome [4] | Potency [5] | outcome [6] | Potency [7] | Potency [8] | outcome [9] | Potency [10] | Potency [11] | outcome [12] | outcome [13] | Potency [14] | Potency [15] | outcome [16] | Potency [17] | outcome [18] | outcome [19] | outcome [20]

CN(C)CCCCCCN(C)C
inactive: outcome [1] | max response [2] -6% | outcome [3] | outcome [4] | Potency [5] | outcome [6] | Potency [7] | Potency [8] | outcome [9] | Potency [10] | Potency [11] | outcome [12] | outcome [13] | Potency [14] | Potency [15] | outcome [16] | Potency [17] | outcome [18]

Cc1ccc(-c2ccccc2C#N)cc1
inactive: outcome [1] | max response [2] 1.26% | outcome [3] | outcome [4] | Potency [5] | outcome [6] | Potency [7] | Potency [8] | outcome [9] | Potency [10] | Potency [11] | outcome [12] | outcome [13] | Potency [14] | Potency [15] | outcome [16] | Potency [17] | outcome [18] | outcome [20]

CC(C)(C)C(=O)c1ccccc1
inactive: outcome [1] | max response [2] 0.84% | outcome [3] | outcome [4] | Potency [5] | outcome [6] | Potency [7] | Potency [8] | outcome [9] | Potency [10] | Potency [11] | outcome [12] | outcome [13] | Potency [14] | Potency [15] | outcome [16] | Potency [17] | outcome [18] | outcome [19] | outcome [20]

NCCCC(N)(C(=O)O)C(F)F (configuration not stated)
inactive: outcome [1] | max response [2] 0.24% | outcome [3] | outcome [4] | Potency [5] | outcome [6] | Potency [7] | Potency [8] | outcome [9] | Potency [10] | Potency [11] | outcome [12] | outcome [13] | Potency [14] | Potency [15] | outcome [16] | Potency [17] | outcome [18] | outcome [19] | outcome [20]

CC(=O)c1ccccc1[N+](=O)[O-]
inactive: outcome [1] | max response [2] 21.1% | outcome [3] | outcome [4] | Potency [5] | outcome [6] | Potency [7] | Potency [8] | outcome [9] | Potency [10] | Potency [11] | outcome [12] | outcome [13] | Potency [14] | Potency [15] | outcome [16] | Potency [17] | outcome [19] | outcome [20]

CCOC(=O)CCC(=O)OCC
inactive: outcome [1] | max response [2] 3.67% | outcome [3] | outcome [4] | Potency [5] | outcome [6] | Potency [7] | Potency [8] | outcome [9] | Potency [10] | Potency [11] | outcome [12] | outcome [13] | Potency [14] | Potency [15] | outcome [16] | Potency [17] | outcome [18] | outcome [19] | outcome [20]

O=C(O)CNC(=O)c1ccccc1
inactive: outcome [1] | max response [2] -1.85% | outcome [3] | outcome [4] | Potency [5] | outcome [6] | Potency [7] | Potency [8] | outcome [9] | Potency [10] | Potency [11] | outcome [12] | outcome [13] | Potency [14] | Potency [15] | outcome [16] | Potency [17] | outcome [18] | outcome [19] | outcome [20]

CCOC(=O)C(=O)CCCCCCl
inactive: outcome [1] | max response [2] 4.01% | outcome [3] | outcome [4] | Potency [5] | outcome [6] | Potency [7] | Potency [8] | outcome [9] | Potency [10] | Potency [11] | outcome [12] | outcome [13] | Potency [14] | Potency [15] | outcome [16] | Potency [17] | outcome [19] | outcome [20]

CCC(=O)OCc1ccccc1
inactive: outcome [1] | max response [2] -6.18% | outcome [3] | outcome [4] | Potency [5] | outcome [6] | Potency [7] | Potency [8] | outcome [9] | Potency [10] | Potency [11] | outcome [12] | outcome [13] | Potency [14] | Potency [15] | outcome [16] | Potency [17] | outcome [18] | outcome [19] | outcome [20]

C=CC(=O)OCCCl
inactive: outcome [1] | max response [2] 21% | outcome [3] | outcome [4] | Potency [5] | outcome [6] | Potency [7] | Potency [8] | outcome [9] | Potency [10] | Potency [11] | outcome [12] | Potency [15] | outcome [16] | Potency [17] | outcome [18] | outcome [19] | outcome [20]

CC(C)C1CCC(O)CC1 (configuration not stated)
inactive: outcome [1] | max response [2] 7.59% | outcome [3] | outcome [4] | Potency [5] | outcome [6] | Potency [7] | Potency [8] | outcome [9] | Potency [10] | Potency [11] | outcome [12] | outcome [13] | Potency [14] | Potency [15] | Potency [17] | outcome [18] | outcome [19] | outcome [20]

Source: PubChem BioAssay (Tox21)
